From ChEMBL document CHEMBL3988442, “University of Dundee, Small-Polar-MMV Screening Library” (2021) come the findings set out here.

This assay addresses T1, Aspartate--tRNA(Asp/Asn) ligase (Mycobacterium tuberculosis (strain ATCC 25618 / H37Rv)) (UniProt P9WFW3).
T1 sequence (whole entry): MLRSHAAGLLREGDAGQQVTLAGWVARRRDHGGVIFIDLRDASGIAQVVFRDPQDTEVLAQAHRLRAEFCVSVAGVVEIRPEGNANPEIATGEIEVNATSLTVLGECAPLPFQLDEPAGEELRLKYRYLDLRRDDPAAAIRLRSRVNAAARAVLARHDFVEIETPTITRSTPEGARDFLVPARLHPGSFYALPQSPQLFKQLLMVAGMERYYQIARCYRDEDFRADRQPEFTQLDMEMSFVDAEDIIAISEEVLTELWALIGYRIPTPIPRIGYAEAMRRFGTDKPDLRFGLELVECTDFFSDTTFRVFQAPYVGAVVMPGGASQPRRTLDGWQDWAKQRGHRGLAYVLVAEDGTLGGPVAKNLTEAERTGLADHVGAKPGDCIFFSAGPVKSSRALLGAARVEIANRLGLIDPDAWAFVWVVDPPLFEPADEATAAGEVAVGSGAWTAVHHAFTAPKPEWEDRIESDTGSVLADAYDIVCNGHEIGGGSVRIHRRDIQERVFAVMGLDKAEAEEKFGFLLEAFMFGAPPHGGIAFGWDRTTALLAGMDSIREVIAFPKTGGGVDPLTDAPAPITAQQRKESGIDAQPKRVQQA
The assay can be described thus: Assay for Asp RNA synthetase-1 from Mycobacterium tuberculosis. The class given is functional. On the set-up: scale not given: in the data most compounds retested in dose-response had high values. The settings on record: 30 µM.
`CC(C)c1ccc(O)c(C(=O)N2CCN(Cc3cscn3)CC2)c1`: the Percent Effect was -0.175%.

In the case of `CC(C)Nc1nc(N2CCCC2)nc2c1CN(C(C)C)CC2`, the Percent Effect is 2.18%.

Take `CN1CCN(c2cc(CNC(=O)c3ccc(=O)n(C)c3)ccn2)CC1`: the Percent Effect was -4.9%. Take `CN(Cc1cnn(C)c1)C(=O)NC1CCC(O)CC1` (stereo not given): the Percent Effect was -5.01%. As to `CCCNC(=O)CNc1ccc(C(=O)N2CCCCC2C)cc1C` (stereo not given), the Percent Effect amounted to 3.79%.

For `Cn1ccc(CN2CCC(NC(=O)Cc3ccccc3)CC2)cc1=O`, the Percent Effect is -3.72%.

Turning to `CCn1cnnc1CNC(=O)N1CCCN(C(C)=O)CC1`, the Percent Effect is -0.98%. `Cc1nsc(N2CCCN(c3nc(C4CC4)ns3)CC2)n1`: the Percent Effect is 0.575%.

As for `CCn1cnnc1C1CCN(C(=O)c2cnc3ccccc3n2)CC1`, the Percent Effect is -1.17%. For `CN(CC(=O)N1CCC(C(O)c2ccccc2)CC1)c1cnccn1` (stereo not given), the Percent Effect is -0.321%. Turning to `COc1cc(C(=O)N(Cc2ccco2)C2CC2)cc2c1OCCO2`, the Percent Effect was 1.56%. Take `Brc1cc2c(cc1CN1CCC(N3CCCCC3)CC1)OCCO2`: the Percent Effect was -2.09%. For the compound `CN1CCN(Cc2cnc3n2CCN(Cc2cccs2)C3)CC1`, the Percent Effect turned out to be 5.52%. As to `Cc1cnnn1Cc1ncn2c1CN(Cc1cccs1)CCC2`, the Percent Effect was -1.27%.

As to `Clc1ccccc1C1(c2ccnc(-c3ncccn3)n2)CCNCC1`, the Percent Effect worked out at 8.32%. For the compound `CC(C)c1n[nH]c(C2CN(C(=O)CCCn3cccn3)CCO2)n1` (stereo not given), the Percent Effect was -2.62%. The value for `Cn1ccnc1CN1CCC2(CC1)CC(NC(=O)c1ccccn1)CO2` (stereo not given) was 2.38%.

For `CC(NCc1ccc(F)cc1)c1ccc(OCC(=O)NC2CC2)cc1` (stereo not given), the Percent Effect was 0.888%. For the compound `COc1cc(C)nc(N2CCN(C(=O)c3ccccc3C)CC2)n1`, the Percent Effect is 6.7%. On to `CCOCCN1CCn2c(C)nnc2C1`, for which the Percent Effect is 1.76%. For `CC(C)CNc1nc(C(=O)/N=c2\[nH]nc(C(C)(C)C)s2)cs1`, the Percent Effect is -0.96%. `CSCc1cccc(C(=O)N2CCN(CC(C)O)CC2)c1` (stereo not given): the Percent Effect was -0.819%. As to `CC(C)C(Sc1nnnn1-c1ccccc1)C(=O)NCc1cccnc1` (stereo not given), the Percent Effect stood at 1.64%. `CN1CCC(Oc2ccc(NC(=O)c3cccc(Cl)c3)cc2)CC1`: the Percent Effect was -0.327%. In the case of `CC(=O)N(C)c1nc(CN2CCCCC2Cn2cncn2)cs1` (stereo not given), the Percent Effect was -3.1%. With `COCC(O)CN(C)C(=O)NC1CCN(Cc2ccccn2)CC1` (stereo not given), the Percent Effect was -3.52%.

With `Cc1ccc(=O)n(CC2(O)CCN(Cc3cnc(C)nc3)CC2)n1`, the Percent Effect was 1.71%. Consider `COCC(=O)N1CC[C@@H](O)[C@@H]1Cc1ccccc1`, for which the Percent Effect amounted to 4.62%. For `c1coc(-c2noc(CN3CCC(c4ccn[nH]4)CC3)n2)c1`, the Percent Effect is 0.546%. With `O=c1[nH]c2c(c(=O)n1C1CCCCC1)CCC2Nc1ccccc1` (stereo not given), the Percent Effect was found to be 3.05%. For `CCSCCNC(=O)C(c1cccc(C)c1)N(C)C` (stereo not given) the value was 0.569%.

`Cc1cnccc1CN1C[C@@H](O)[C@H](Oc2ccccc2)C1`: the Percent Effect was 0.283%. In the case of `c1cc(-c2cnccn2)cc(-c2ccn(CCN3CCCC3)n2)c1`, the Percent Effect was 1.97%.

For `CS(=O)(=O)CC(=O)N1C[C@H]2CCC[C@@]2(COCc2ccccn2)C1`, the Percent Effect worked out at 4.11%.

`CCc1nc(C2CCCN2C(=O)CCNS(C)(=O)=O)no1` (stereo not given): the Percent Effect is -7.34%. For `CN(CCC(F)(F)F)C(=O)[C@H]1CSCN1C(=O)OC(C)(C)C` the value was -5.95%; for `COc1ccccc1CC1CCCN(CC(N)=O)C1` (stereo not given), -3.29%; for `COCCCN1CCCN(C(C)C(=O)Nc2cccc(I)c2)CC1` (stereo not given), 0.0704%. For `CCCc1n[nH]cc1C(=O)N1CCC(c2nccn2CCOC)CC1` the value was -6.36%. Take `CC(=O)N1CCC(Cc2cnc(-c3c(C)n[nH]c3C)cn2)C1` (stereo not given): the Percent Effect was -11.6%.
